38 molecules from PubChem BioAssay (NCI) can be followed below.

About 83,000 compounds went through this panel and 20% of them were active in at least one assay; those are over-represented in the sample as a whole.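 The test compound was applied at a single concentration to cells in 96-well plates for 48 hours, and percent growth was recorded.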 Values without a mark were called inactive. Rule for the calls: active = growth percent below 10; inactive = the rest.

In this assay the test system is TK-10 renal. As to the kind of experiment: NCI-60 one-dose screen, 48 h (100 = growth as untreated, 0 = no growth, -100 = all killed). The settings on record: 10 µM unless noted.
For the molecule `Cn1ccnc1C(=O)/C=C/c1ccc(NC(=O)Nc2ccc(Cl)cc2)cc1`, the growth is 131%.

For `C#Cc1nc(C2=C(C)/C(=N/OCc3ccccc3)CC2)cs1`, the growth is 158%.

Regarding `COc1ccc(-n2c(SCC(=O)Nc3ccc(-c4nc5ccccc5[nH]4)cc3)nc3ccccc3c2=O)cc1`, the growth is 107%.

Consider `COc1cc(OC)c(S(=O)(=O)NNC(=O)c2ccncc2)cc1C(=O)/C=C/c1ccc(C)cc1`, for which the growth is 145%.

As to `COC(=O)C(C)NS(=O)(=O)/N=C1\NC(=O)NC1=C(Cl)Cl` (stereo not drawn), the growth was 140%.

Take `COc1ccc(C(=O)/C=C/c2ccc(Oc3nc(NCCO)nc(N4CCOCC4)n3)c(OC)c2)cc1`: the growth was 140%.

`NS(=O)(=O)c1cccc(Nc2nc(SCC(=O)c3ccc(Br)cc3)nc3ccccc23)c1`: the growth is 124%.

With `O=C(N/N=C/c1ccc([N+](=O)[O-])o1)c1[nH]c2ccc(Br)cc2c1-c1ccccc1`, the growth is 78.7%.

For `O=C(N/N=C/c1cccs1)c1[nH]c2ccc(Br)cc2c1-c1ccccc1`, the growth was 121%.

In the case of `COc1cc2cc(Oc3ccc(NC(=O)c4cccc(C(F)(F)F)c4)cc3)c(C)nc2cc1OCCN1CCCCC1`, the growth is 143%.

As to `Cc1sc2c(c1C)c(=O)nc1c(-c3nc(-c4ccc(F)cc4)no3)n[nH]n12`, the growth was 122%.

Turning to `N#Cc1nc(-c2ccccc2)oc1N1CC[C@@H](CO)C1`, the growth was 123%.

On to `Cn1ccnc1C(=O)/C=C/c1ccc(NC(=O)Nc2ccc(F)cc2)cc1`, for which the growth was 106%.

For `COc1ccc(NC2=C(Cl)C(=O)C(C)=C(C)C2=O)cc1OC`, the growth is 170%.

Regarding `NS(=O)(=O)c1ccc(Nc2nc(Nc3ccccc3)nc(-n3nc(-c4ccccc4)cc3-c3ccccc3)n2)cc1`, the growth is 108%.

With `C#Cc1nc(C2=C(C)C(O)/C(=N/O)C2)cs1` (stereo not drawn), the growth was 162%.

As to `Cc1ccc2c(n1)C(=O)C(Cl)=C(Nc1cccc(C(C)C)c1)C2=O`, the growth was 119%.

For `CN1CCc2c(sc3ncnc(N/N=C/c4ccc(Cl)c(Cl)c4)c23)C1`, the growth was 137%.

In the case of `O=C(CSc1nnc(-c2ccc3nc(-c4ccc(Cl)cc4)[nH]c3c2)o1)Nc1ccc(C(=O)/C=C/c2ccc(Cl)cc2)cc1`, the growth was 129%.

As to `O=C(N/N=C/c1ccc(Br)s1)c1[nH]c2ccc(Br)cc2c1-c1ccccc1`, the growth is 109%.

In the case of `C#Cc1nc(C2=C(C)C(O)CC2)cs1` (stereo not drawn), the growth was 151%.

Turning to `O=C(N/N=C/c1ccc[nH]1)c1[nH]c2ccc(Br)cc2c1-c1ccccc1`, the growth is 44.5%.

Regarding `COc1ccc(/C=N/NC(=O)c2[nH]c3ccc(Br)cc3c2-c2ccccc2)s1`, the growth is 122%.

`C/C(=N\NC(N)=O)c1c(O)sc(=O)[nH]c1=O`: the growth is 110%.

In the case of `C#Cc1nc(C2=C(C)C(=O)/C(=N/OC(C)=O)C2)cs1`, the growth is 151%.

Take `Cn1ccnc1C(=O)/C=C/c1ccc(NC(=O)Nc2ccccc2)cc1`: the growth is 85.9%.

With `COc1cc(/C=C/C(=O)c2cc(OC)c(OC)c(OC)c2)ccc1OCc1ccccc1`, the growth is 153%.

For `CC(O)C(NC(=O)C1CCCN1C(=O)CNC(=O)C1CC(=O)NCC(=O)NC(Cc2c[nH]c3ccccc23)C(=O)NC(Cc2ccc(O)cc2)C(=O)NCC(=O)NC(CO)C(=O)NC(CCC(N)=O)C(=O)NC(Cc2c[nH]c3ccccc23)C(=O)N1)C(=O)NCC(=O)NC(CCC(N)=O)C(=O)NC(CCCNC(=N)N)C(=O)NC(CC(=O)O)C(=O)O` (stereo not drawn), the growth is 116%.

For the molecule `COc1cc(/C=C/C(=O)c2cc(OC)c(OC)c(OC)c2)ccc1OCc1ccc(F)cc1`, the growth was 159%.

Turning to `O=C(N/N=C/c1ccc([N+](=O)[O-])s1)c1[nH]c2ccc(Br)cc2c1-c1ccccc1`, the growth was 83.3%.

As to `N#Cc1c(-c2ccc(Cl)cc2)nc2c(-c3ccccc3)c(Nc3ccccc3)nn2c1N`, the growth is 139%.

For the molecule `O=C(Oc1ccc2ccc(=O)oc2c1)c1ccc(Cl)cc1`, the growth was 125%.

Take `C#Cc1nc(C2=C(C)C(OC(=O)CCC(=O)O)CC2)cs1` (stereo not drawn): the growth is 157%.

On to `C#Cc1nc(C2=C(C)C(=N\O)/C(=N/O)C2)cs1`, for which the growth is 196%.

Regarding `O=C(N/N=C/c1ccco1)c1[nH]c2ccc(Br)cc2c1-c1ccccc1`, the growth is 98.7%.

Consider `COC(=O)C(Cc1ccccc1)NS(=O)(=O)/N=C1\NC(=O)NC1=C(Cl)Cl` (stereo not drawn), for which the growth was 118%.

As for `N#Cc1ccc(/C=N/NC(=O)c2[nH]c3ccc(Br)cc3c2-c2ccccc2)s1`, the growth is 102%.

With `CCOc1ccc2nc(NC(=O)c3ccc(C(F)(F)F)cc3)sc2c1`, the growth is 95.4%.
